Test results from PMC12135187, “A role for pH dynamics regulating transcription factor DNA-binding selectivity”.
Whole data set: some 1,100 sequences, median “relative enrichment” near 0.38, cut for the highest 2% near 0.66. The full list was thinned out, with the highest values kept by preference.

Molecular target: T1, FOXC2 DBD WT (UniProt Q99958 72-172)
T1 sequence: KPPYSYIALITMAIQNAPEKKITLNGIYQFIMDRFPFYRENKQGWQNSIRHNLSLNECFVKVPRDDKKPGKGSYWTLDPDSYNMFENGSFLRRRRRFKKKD
Assay: SELEX-seq (GST pull-down, four rounds, 16-nt random library); pH 7.0; 20 mM HEPES, 140 mM KCl, 0.05 mM TCEP-HCl, pH 7.0, room temperature, 30 min; 2.5 uM GST-FOXC2 DBD, 0.25 uM DNA library; high values mean tight binding
Conditions: protein: recombinant; tags: N-terminal GST (pGEX-6P-2); dsDNA, one strand shown
Method in brief: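 GST-tagged FOXC2 DNA-binding domain (E. coli-expressed, glutathione-purified) was incubated with a DNA library carrying a 16 bp randomized region, at 0.25 μM DNA and 2.5 μM protein, for 30 min at RT in 20 mM HEPES, 140 mM KCl, 0.05 mM TCEP–HCl, pH 7. Complexes were captured on glutathione Sepharose beads, washed, heat-eluted and PCR-amplified over four rounds. Initial and selected libraries were Illumina MiniSeq sequenced. Relative enrichment came from the Bioconductor SELEX R package.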

Sequence	binding signal [relative enrichment]
ACTTCA	0.453
ATCTCT	0.485
AGCCTA	0.371
ACCACT	0.588
GGTTTA	0.395
AAACGA	0.433
ATGCTA	0.343
AGTACA	0.385
AATTCA	0.336
GTCTTA	0.348
GCCATA	0.387
ATATGC	0.286
ACTGCT	0.412
TATACA	0.505
ACCATG	0.559
ACATTA	0.277
CTCTTT	0.469
ACACGT	0.335
CATGCA	0.513
ACGACT	0.561
GAAAAA	0.304
CAAATG	0.327
ATTAGG	0.356
AAATAT	0.435
CTTAAC	0.232

Sequence	binding signal [relative enrichment]
CCTCTA	0.483
ACTTGA	0.341
ATCTTA	0.332
AGTCAT	0.491
ATTTGG	0.408
AATTCC	0.366
AACAGG	0.325
CATAAC	0.226
TGACAA	0.337
AAACCG	0.336
ATCTAG	0.559
TACGAA	0.468
AGGATA	0.311
ATTGCC	0.483
ATACTC	0.432
TCAATC	0.416
CTGTTA	0.238
CTGCAT	0.524
AATAAG	0.686
CCCTTG	0.444
CATCGC	0.711
GCTCAA	0.305
TTCCTA	0.364
TTTCCC	0.38
AGAATG	0.543

Sequence	binding signal [relative enrichment]
TACTTC	0.678
AACGTT	0.324
CTACAA	0.352
AACAAT	0.374
CTACAC	0.417
CTATCA	0.419
TTCACT	0.426
CCTGTG	0.491
TATGAA	0.387
CACTTA	0.321
CCTCAT	0.455
ATTTAC	0.56
GCTACA	0.348
CTTAAG	0.341
AACTAC	0.312
TACTCC	0.566
ACCTTA	0.322
CAATGG	0.433
GATAAA	0.326
ATAAGA	0.307
CACGTA	0.469
GAAACA	0.347
GAAATA	0.451
CATAAG	0.406
AAGCAG	0.486

Sequence	binding signal [relative enrichment]
AAAACA	0.264
TGAACA	0.291
GACACA	0.296
ATCAAT	0.463
ATAAGG	0.316
AGCGTA	0.542
TCTTCT	0.66
CCATTA	0.286
CTCTTG	0.394
AATAAT	0.309
CTCTTC	0.799
AAATCC	0.354
ACCCTT	0.488
GAGTAA	0.439
TCCAAA	0.348
TCTCTA	0.45
ATAAGC	0.803
CATCCC	0.704
GATCTT	0.497
CAACCA	0.261
ATACGC	0.457
AAATAA	0.891
ATCCAT	0.477
TCAACT	0.324
AAATTC	0.343

Sequence	binding signal [relative enrichment]
AAGCTC	0.44
TACCCT	0.504
AATACT	0.328
TACCTC	0.625
TCCTAT	0.313
CATCCT	0.605
ACATGT	0.276
TCATTC	0.646
ATGTTC	0.304
CTTTGA	0.338
ATAAAC	1
CATAAA	0.596
ATCTTC	0.665
TACGTA	0.539
ACAATA	0.351
CAGACT	0.612
CACTTC	0.726
ATTAAA	0.406
ACAAGA	0.322
ACTTCC	0.677
TTCTCT	0.453
CCCATT	0.378
AAATGG	0.353
ACACGA	0.377
TACACC	0.418

Sequence	binding signal [relative enrichment]
CAAATA	0.707
TGTCAA	0.457
TCTTTC	0.55
ATAAAA	0.231
AACGAA	0.281
ACACGG	0.442
ACTACA	0.297
TTACAA	0.36
CAGTAA	0.415
TAGACA	0.44
AACTTC	0.432
TCATCT	0.546
ACTAAT	0.328
ACATCG	0.521
CTTATC	0.378
CTCATT	0.311
CAAACA	0.57
AAAATA	0.439
GACTTA	0.52
GATCTA	0.537
AATGAT	0.314
AAGCTA	0.297
CAAGCA	0.489
CATCGT	0.553
CATACG	0.448

Sequence	binding signal [relative enrichment]
AAAGTT	0.3
AGTTTA	0.403
AGATTA	0.329
TAATAA	0.399
ATATTA	0.266
TGCAAA	0.311
ATAGTC	0.461
TTCTTC	0.673
AACCAC	0.351
ACTTGC	0.489
AATCGT	0.337
ACTCTC	0.499
CTTACA	0.35
ACTCGT	0.431
CATCTC	0.642
TGGTAA	0.428
AACTCA	0.249
CAAATC	0.3
GTGTCA	0.372
ATGTTA	0.428
TCACAA	0.332
CAATGC	0.376
TACGTC	0.674
ACTTCT	0.502
AAAGCA	0.341

Sequence	binding signal [relative enrichment]
ATAGAA	0.4
TAAATA	0.726
GCCAAT	0.341
CAATTC	0.306
TAAGCA	0.814
ACAGAG	0.418
CTCTTA	0.325
AATTAG	0.241
TCTAAC	0.304
GTTCGT	0.328
AAACCC	0.354
AGTCTA	0.54
GTAAAC	0.561
ACGATA	0.322
TTCTAC	0.528
AAAGAT	0.356
ATAGCA	0.284
AGTACT	0.668
CCTTCT	0.774
AACGTC	0.372
AGGTTG	0.313
TAAACA	0.701
ACCCAT	0.43
TATAAA	0.283
CTTCGT	0.674

Sequence	binding signal [relative enrichment]
TCTGTG	0.32
CATCCA	0.528
CAATAA	0.513
CGTCAT	0.583
TAATGA	0.31
GCAACA	0.23
AAAGTG	0.343
CACCTC	0.731
ACGAAA	0.388
CTTCAT	0.554
CAACGC	0.322
AATCGC	0.406
CACCTG	0.535
CCCTGT	0.366
AACTAT	0.324
CACTGC	0.574
CCGTTG	0.343
ATCTTG	0.318
CCACTG	0.649
TACCCA	0.526
TAGTCA	0.442
AATAAA	0.839
